In PubChem BioAssay (EPA / NIEHS):
Records with an inconclusive call do not appear. Activity calls are given as the source filed them. The calls were made as follows, unless noted: active = hit-call score of the fitted dose curve at least 0.9, where 1 is the maximum; inconclusive = response in the unintended direction; inactive = score below 0.9.

Key:
[1] = TOX21_p53_BLA_p2_viability: Viability Assessment in the Tox21 HCT-116 p53 Agonism Beta-lactamase Assay, Phase 2 (AID 2283591);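 also: compound exposure lasted 16 h at 37 °C; actives lower the ATP signal meaning cytotoxicity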
Outline: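 HCT-116 p53-bla cells (4000/well) rested 5 h at 37C, then received compounds in DMSO (217-fold dilution) for 16 h at 37C, 5% CO2. After the CCF4 read, CellTiter-Glo was added; ATP luminescence was read after 30 min at room temperature.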

[2] = biological target: Cellular tumor antigen p53 (Homo sapiens) (UniProt P04637); experiment: TOX21_p53_BLA_p2_ratio: Tox21 HCT-116 p53 Agonism Beta-lactamase Assay, Ratio, Phase 2 (AID 2283592)
Outline: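 DMSO-normalized, positive-direction endpoint derived from the 460 nm/530 nm FRET ratio in HCT116 p53 beta-lactamase reporter cells exposed 16 h at 37C and loaded with CCF4-AM for 2 h.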

[3] = TOX21_p53_BLA_p4_viability: Viability Assessment in the Tox21 HCT-116 p53 Agonism Beta-lactamase Assay, Phase 4 (AID 2283597);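 also: hits lower the luminescence signal meaning cytotoxicity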
Outline: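 In this multiplexed secondary endpoint, HCT116 cells (4000 per well, compound at 5 h, 16 h treatment) received CellTiter-Glo after the beta-lactamase read. Luminescence after 30 min RT reflects ATP, and falling signal marks cytotoxicity.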

[4] = TOX21_p53_BLA_p5_viability: Viability Assessment in the Tox21 HCT-116 p53 Agonism Beta-lactamase Assay, Phase 5 (AID 2283600)
Outline: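 Here cell health was gauged by ATP levels in wells holding 4000 cells, each treated 16 h with DMSO-delivered compounds at 217-fold dilution; reduced luminescence marked toxicity.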

[5] = biological target: Cellular tumor antigen p53 (Homo sapiens) (UniProt P04637); experiment: TOX21_p53_BLA_p4_ratio: Tox21 HCT-116 p53 Agonism Beta-lactamase Assay, Ratio, Phase 4 (AID 2283601)
Outline: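 HCT116 cells carrying an inducible beta-lactamase reporter were plated at 4000 cells/well, rested 5 h, then exposed to compounds in DMSO (217-fold dilution) for 16 h at 37C. CCF4-AM substrate was loaded 2 h at room temperature; 460/530 nm emission ratio scored gain-of-signal versus DMSO.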

[6] = biological target: Cellular tumor antigen p53 (Homo sapiens) (UniProt P04637); experiment: TOX21_p53_BLA_p5_ratio: Tox21 HCT-116 p53 Agonism Beta-lactamase Assay, Ratio, Phase 5 (AID 2283599)
Outline: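 HCT-116 cells carrying a p53-inducible beta-lactamase reporter were seeded at 4000 cells/well and dosed after 5 h with compound in DMSO (217-fold dilution). After 16 h at 37C, CCF4-AM substrate was added for 2 h, and the 460/530 nm emission ratio was scored as gain-of-signal versus DMSO.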

PGR (gene 5241) [7] = biological target: PGR (gene 5241) (UniProt P06401); experiment: TOX21_PR_BLA_Followup_Agonist_ratio: Tox21 HEK293 Progesterone Receptor (PR) Agonism Beta-lactamase Follow-Up Assay, Ratio (AID 2283933)
Outline: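 Ratio-based beta-lactamase reporter signal after 16 hr compound treatment of PR-UAS-bla HEK293T cells at 37C. Substrate loading lasted 2 hr at room temperature.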

PGR (gene 5241) [8] = biological target: PGR (gene 5241) (UniProt P06401); experiment: TOX21_PR_BLA_Followup_Antagonist_ratio: Tox21 HEK293 Progesterone Receptor (PR) Antagonism Beta-lactamase Follow-Up Assay, Ratio (AID 2283934);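 also: PR-UAS-bla HEK293T cells stimulated with 1 nM R5020 agonist for 16 hr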
Outline: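 Measured in PR-UAS-bla HEK293T cells co-treated with compound and 1 nM promegestone for 16 hr; beta-lactamase ratio read after 2 h FRET substrate loading, with parallel CellTiter-Glo cytotoxicity.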

[9] = TOX21_PR_BLA_Followup_Agonist_viability: Viability Assessment in the Tox21 HEK293 Progesterone Receptor (PR) Agonism Beta-lactamase Follow-Up Assay (AID 2283935);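 also: signal loss means lower viability so actives are cytotoxic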
Outline: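 Viability is read as CellTiter-Glo luminescence, where loss of signal indicates cytotoxicity. The cells are PR-UAS-bla HEK293T given compounds for 16 hr at 37C and 5% CO2, in the same wells used for the bla readout.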

[10] = TOX21_PR_BLA_Followup_Antagonist_viability: Viability Assessment in the Tox21 HEK293 Progesterone Receptor (PR) Antagonism Beta-lactamase Follow-Up Assay (AID 2283936);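 also: cells exposed to compound with R5020 agonist for 16 h; hits lower the luminescence signal meaning cytotoxicity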
Outline: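 PR-UAS-bla HEK293T cells in medium with 2% charcoal-stripped FBS were treated with compounds plus R5020 for 16 hr at 37C. After the beta-lactamase read, CellTiter-Glo was added to the same wells and luminescence read after 30 min at room temperature.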

[11] = TOX21_PR_LUC_Followup_Antagonist_viability: Viability Assessment in the Tox21 HEK293 Progesterone Receptor (PR) Antagonism Luciferase Follow-Up Assay (AID 2283940)
Outline: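 Loss of CellTiter-Glo ATP signal indicates cytotoxicity in HEK293-PR-A-luc cells grown in 10% charcoal-stripped FBS medium, seeded 3,000 per well and incubated 16 h with compound at 37C.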

[12] = TOX21_PR_LUC_Followup_Agonist_viability: Viability Assessment in the Tox21 HEK293 Progesterone Receptor (PR) Agonism Luciferase Follow-Up Assay (AID 2283941);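 also: loss of signal means cytotoxicity so actives lower viability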
Outline: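 Seeding: HEK293-PR-A-luc, 3,000 cells/well, 5 h at 37C. Treatment: compound in DMSO, 16 h, 37C. Read: CellTiter-Glo ATP luminescence, signal loss taken as lower viability.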

[13] = CCTE_Harrill_HTTr_Viability_MCF7: CCTE's 6-hour Cell Viability Assessment for the High-Throughput Transcriptomics (HTTr) Platform, in MCF-7 cells cultured in DMEM + 10% fetal bovine serum, Harrill Lab (AID 2284010; active = hit-call score of the fitted dose curve at least 0.9, where 1 is the maximum; inactive = score below 0.9)
Outline: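 Eight-point concentration series, six-hour exposure. Propidium iodide exclusion imaged to assess membrane integrity as a cytotoxicity readout; bidirectional fitting was done with DMSO as negative control and activity baseline.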

[14] = CCTE_Harrill_HTTr_Apoptosis_MCF7: CCTE's 6-hour Apoptosis Assessment for the High-Throughput Transcriptomics (HTTr) Platform, in MCF-7 cells cultured in DMEM + 10% fetal bovine serum, Harrill Lab (AID 2284011; active = hit-call score of the fitted dose curve at least 0.9, where 1 is the maximum; inactive = score below 0.9)
Outline: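 Apoptosis in MCF-7 cells grown in DMEM with 10% fetal bovine serum was scored after a six hour exposure by high content imaging of caspase-3/7 activation (CellEvent Caspase 3/7 Green), with DMSO serving as negative control and baseline.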

THRB (gene 7068) = THRB (gene 7068) (UniProt P10828); experiment: TOX21_TRB_BLA_Antagonist_Followup_ratio: Tox21 Thyroid Hormone Receptor beta Antagonism Beta-lactamase (BLA) Follow-Up Assay, Ratio (AID 2283958)
Outline: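 Using charcoal-stripped 2% FBS medium, human TRβ-LBD/GAL4 reporter HEK293T cells received test compounds for 18 h. The endpoint is the cleaved-to-uncleaved substrate ratio (460/530 nm).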

[15] = biological target: Retinoic acid receptor RXR-alpha (Homo sapiens) (UniProt P19793); experiment: TOX21_TR_RXR_BLA_Antagonist_Followup_ratio: Tox21 Thyroid Hormone Receptor beta Retinoid X Receptor alpha (RXRa) Antagonism Beta-lactamase (BLA) Follow-Up Assay, Ratio (AID 2283972)
Outline: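 Compounds were tested in triplicate at 11 concentrations on RXRa-bla HEK293T cells for 16 h. Substrate cleavage ratio, normalized to DMSO, gave the endpoint.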

[16] = TOX21_TR_RXR_BLA_Antagonist_Followup_viability: Viability Assessment in the Tox21 Thyroid Hormone Receptor beta Retinoid X Receptor alpha (RXRa) Antagonism Beta-lactamase (BLA) Follow-Up Assay (AID 2283979)
Outline: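 RXRa-UAS-bla HEK293T cells seeded 2,500/well in phenol red-free DMEM with 2% charcoal-stripped FBS, attached 5 h, then exposed to compounds at 11 concentrations in triplicate for 16 h at 37C/5% CO2. Viability read by CellTiter-Glo ATP luminescence; bidirectional fit versus DMSO.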

[17] = TOX21_p53_BLA_p3_viability: Viability Assessment in the Tox21 HCT-116 p53 Agonism Beta-lactamase Assay, Phase 3 (AID 2283593);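 also: cells exposed to compound for 16 h before reading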
Outline: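 HCT-116 cells (4000/well) rested 5 h at 37C, then got DMSO compounds by pin tool (217-fold dilution) for 16 h at 37C, 5% CO2. After the bla read, CellTiter-Glo was added and luminescence read at 30 min, room temperature.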

[18] = biological target: Cellular tumor antigen p53 (Homo sapiens) (UniProt P04637); experiment: TOX21_p53_BLA_p3_ratio: Tox21 HCT-116 p53 Agonism Beta-lactamase Assay, Ratio, Phase 3 (AID 2283596)
Outline: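 Cells were seeded at 4000/well, rested 5 h at 37C, then dosed with DMSO compound solutions (217-fold dilution) for 16 h. CCF4-AM substrate was loaded for 2 h at room temperature, and the 460/530 nm emission ratio was fitted for gain of signal versus DMSO.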

Measured: AC50

Cellular tumor antigen p53 (Homo sapiens), sequence (P04637 whole entry, looked up): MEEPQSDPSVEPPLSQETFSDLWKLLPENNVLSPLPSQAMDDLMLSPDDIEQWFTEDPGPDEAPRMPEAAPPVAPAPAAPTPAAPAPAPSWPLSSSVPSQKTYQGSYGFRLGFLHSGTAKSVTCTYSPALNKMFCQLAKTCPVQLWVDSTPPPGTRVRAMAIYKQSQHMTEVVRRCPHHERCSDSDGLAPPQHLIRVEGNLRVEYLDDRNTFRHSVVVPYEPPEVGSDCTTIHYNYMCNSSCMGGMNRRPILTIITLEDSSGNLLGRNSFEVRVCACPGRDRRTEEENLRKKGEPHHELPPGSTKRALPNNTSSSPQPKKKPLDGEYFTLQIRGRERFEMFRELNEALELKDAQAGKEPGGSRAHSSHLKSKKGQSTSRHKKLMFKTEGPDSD
PGR (gene 5241), sequence (P06401 whole entry, looked up): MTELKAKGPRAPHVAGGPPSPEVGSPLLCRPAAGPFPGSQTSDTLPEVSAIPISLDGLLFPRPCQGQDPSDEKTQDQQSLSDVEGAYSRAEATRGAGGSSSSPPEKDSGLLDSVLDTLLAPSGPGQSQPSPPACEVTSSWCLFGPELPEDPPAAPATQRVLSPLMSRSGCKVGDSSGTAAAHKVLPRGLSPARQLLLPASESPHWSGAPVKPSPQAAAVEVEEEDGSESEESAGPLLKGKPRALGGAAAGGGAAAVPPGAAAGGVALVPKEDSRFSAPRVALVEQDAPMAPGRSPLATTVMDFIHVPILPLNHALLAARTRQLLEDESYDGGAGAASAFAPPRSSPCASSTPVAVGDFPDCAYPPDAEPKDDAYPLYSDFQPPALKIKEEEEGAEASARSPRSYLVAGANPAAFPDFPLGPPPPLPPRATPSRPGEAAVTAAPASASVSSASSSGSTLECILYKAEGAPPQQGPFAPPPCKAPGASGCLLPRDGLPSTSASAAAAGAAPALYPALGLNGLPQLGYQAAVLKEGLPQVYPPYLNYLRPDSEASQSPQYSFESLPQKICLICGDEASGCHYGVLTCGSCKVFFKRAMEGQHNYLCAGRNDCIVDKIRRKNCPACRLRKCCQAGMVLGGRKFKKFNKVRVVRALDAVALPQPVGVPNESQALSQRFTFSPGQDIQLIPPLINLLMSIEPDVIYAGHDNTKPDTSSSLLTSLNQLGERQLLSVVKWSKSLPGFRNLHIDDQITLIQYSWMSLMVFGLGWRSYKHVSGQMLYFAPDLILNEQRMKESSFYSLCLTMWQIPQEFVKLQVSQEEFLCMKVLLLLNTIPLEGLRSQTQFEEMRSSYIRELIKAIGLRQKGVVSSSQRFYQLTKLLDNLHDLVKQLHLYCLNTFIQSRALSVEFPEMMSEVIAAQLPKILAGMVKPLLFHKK
Retinoic acid receptor RXR-alpha (Homo sapiens), sequence (P19793 whole entry, looked up): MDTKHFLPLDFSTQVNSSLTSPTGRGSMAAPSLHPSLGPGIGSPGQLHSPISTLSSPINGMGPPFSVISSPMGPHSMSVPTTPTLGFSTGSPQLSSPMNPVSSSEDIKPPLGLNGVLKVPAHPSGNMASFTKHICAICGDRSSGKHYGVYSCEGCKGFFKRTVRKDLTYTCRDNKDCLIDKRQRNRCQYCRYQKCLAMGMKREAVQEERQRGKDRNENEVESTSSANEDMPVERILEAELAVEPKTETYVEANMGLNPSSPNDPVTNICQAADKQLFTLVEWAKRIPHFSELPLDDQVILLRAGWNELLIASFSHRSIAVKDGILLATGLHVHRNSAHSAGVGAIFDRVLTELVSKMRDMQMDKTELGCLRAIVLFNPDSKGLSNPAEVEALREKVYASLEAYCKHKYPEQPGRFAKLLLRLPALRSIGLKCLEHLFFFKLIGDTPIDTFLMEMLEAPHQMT
THRB (gene 7068), sequence (P10828 whole entry, looked up, the tested form may be a part): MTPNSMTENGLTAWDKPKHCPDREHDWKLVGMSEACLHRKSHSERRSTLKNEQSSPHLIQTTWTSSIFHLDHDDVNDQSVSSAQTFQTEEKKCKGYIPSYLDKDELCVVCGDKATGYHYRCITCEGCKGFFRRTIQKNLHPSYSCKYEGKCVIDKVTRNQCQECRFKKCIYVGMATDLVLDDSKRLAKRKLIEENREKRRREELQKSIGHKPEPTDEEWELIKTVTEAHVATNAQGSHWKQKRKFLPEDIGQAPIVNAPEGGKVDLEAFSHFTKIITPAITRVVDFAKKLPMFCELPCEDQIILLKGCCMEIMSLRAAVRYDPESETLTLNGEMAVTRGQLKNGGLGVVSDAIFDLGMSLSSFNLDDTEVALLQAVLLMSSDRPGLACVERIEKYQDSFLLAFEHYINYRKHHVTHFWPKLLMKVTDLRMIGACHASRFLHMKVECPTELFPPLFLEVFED

CC1(C)[C@@H]2CC[C@]3(C2)[C@@H]1C(=O)CCC3(C)C
inactive: [1] | [2] | [3] | [4] | [5]

CC(=O)SC[C@@H](C)C(=O)N1CCC[C@H]1C(=O)N[C@@H](Cc1ccccc1)C(=O)O
inactive: [1] | [2] | [6] | [4]

CN1CCN(C(=O)C2CCCCC2)CC1
inactive: [1] | [2] | [4]

CC(=O)[C@H]1CC[C@H]2[C@@H]3C[C@H](C)C4=CC(=O)CC[C@]4(C)[C@H]3[C@@H](O)C[C@]12C
inactive: [1] | [2] | [6]

CN(C)CCc1c[nH]c2ccc(C[C@H]3COC(=O)N3)cc12
inactive: [1] | [2] | [6] | [4] | [5]

CC(=O)OCC(=O)[C@@]1(O)CC[C@H]2[C@@H]3CCC4=CC(=O)C=C[C@]4(C)[C@@]3(F)[C@@H](O)C[C@@]21C
inactive: [1] | [2] | [3] | [4] | [5] | PGR (gene 5241) [8] | [9] | [10] | [11] | [12]
active: PGR (gene 5241) [7] 16.9 µM

CCCCCCCC/C=C\CCCCCCCCN
inactive: [1] | [2] | [6] | [5]

Cc1c(Cn2ccnc2)c2ccccc2n1CCC(=O)O
inactive: [1] | [2] | [6] | [4] | [5]

CCOC(=N)CC(=O)OCC
inactive: [1] | [2] | [3] | [13] | [14]

CC(C)CN(C[C@@H](O)[C@H](Cc1ccccc1)NC(=O)O[C@@H]1CCOC1)S(=O)(=O)c1ccc(N)cc1
inactive: [1] | [2] | [4]

N[C@H](C(=O)O)c1ccc(O)cc1
inactive: [1] | [2] | [6] | [4] | [5]

CCC(C)(C)C
inactive: [1] | [2] | [3] | [5]

CC(N)CCCC(C)(C)O (stereo unspecified)
inactive: [1] | [2] | [4]

CC1(N)CCC(C(C)(C)N)CC1 (stereo unspecified)
inactive: [1] | [2] | [6] | [4]

CCCCCCN
inactive: [1] | [2] | [6] | [4]

Cc1cc(C(=O)NCCc2ccc(S(=O)(=O)NC(=O)NN3CCCCCC3)cc2)no1
inactive: [1] | [2] | [3] | [5]

ClC(Cl)(Br)Br
inactive: [1] | [2] | [4]

CC(O)c1ccccc1 (stereo unspecified)
inactive: [1] | [2] | [3] | [4] | [5]

N#CCc1ccccc1[N+](=O)[O-]
inactive: [1] | [2] | [6] | [4] | [5]

COc1ccc(/C=C/C(=O)Nc2ccccc2C(=O)O)cc1OC
inactive: [1] | [2] | [3] | [4] | THRB (gene 7068) | [15] | [16]

O=[N+]([O-])c1ccc(/C=N\O)o1
inactive: [1] | [2] | [6] | [5]

C=C(C)C(=O)OCC[N+](C)(C)C
inactive: [1] | [2] | [5]
active: [6] 72.9 µM

CCNc1nc(NC(C)CC)nc(OC)n1 (stereo unspecified)
inactive: [1] | [2] | [6] | [5]
active: [4] 0.00012 µM

CC(C)N=c1cc2n(-c3ccc(Cl)cc3)c3ccccc3nc-2cc1Nc1ccc(Cl)cc1
inactive: [1] | [17] | [18] | [3] | [6] | [4]

CCOC(=O)[C@H](CCc1ccccc1)N[C@@H](C)C(=O)N1Cc2ccccc2C[C@H]1C(=O)O
inactive: [1] | [17] | [18] | [3] | [6] | [4]

CCC(C)C(C(=O)OCC[N+](C)(CC)CC)c1ccccc1 (stereo unspecified)
inactive: [1] | [17] | [18] | [3]

CCC(C)(C)OC(=O)N[C@@H](Cc1c[nH]c2ccccc12)C(=O)N[C@@H](CCSC)C(=O)N[C@@H](CC(=O)O)C(=O)N[C@@H](Cc1ccccc1)C(N)=O
inactive: [1] | [2] | [4] | [5]

NC(=O)CCCCC(N)=O
inactive: [1] | [17] | [18] | [3] | [6] | [4]

CC(C)(C)NC[C@H](O)COc1cccc2c1CCCC2=O
inactive: [1] | [17] | [18] | [3] | [6] | [4]

COc1cc2nc(N3CCN(C(=O)C4COc5ccccc5O4)CC3)nc(N)c2cc1OC (stereo unspecified)
inactive: [1] | [17] | [18] | [3]

CCCCCCCN
inactive: [1] | [2] | [5]

C=CCCC=C
inactive: [1] | [2] | [4] | [5]

NO
inactive: [1] | [2] | [5]
